Most compounds without a hit are left out; they make up all but 3.8% or so of the library.
pPAFAH inh: pPAFAH (human) enzyme inhibition; recombinant pPAFAH, FP-rhodamine probe fluorescence polarization; inhibition, % at 3.39 µM; hit rate 1.5% among 330,000; AID 463082;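 active means inhibition above the mean inhibition across the screen plus 3 SD, cut at about 25% in these data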;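 further: inhibitors block binding of the rhodamine activity-based probe so polarization drops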
PAFAH1B3 inh: blocks human PAF acetylhydrolase 1B catalytic subunit 3. hit rate 0.28% among 340,000. Q15102. inhibition, % at 3.39 µM. recombinant PAFAH1B3, FP-rhodamine probe, fluorescence polarization;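 active means inhibition above the screen-wide average of all tested compounds plus 3 SD, cut at about 25% in these data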
Target sequence (Q15102 whole entry, looked up): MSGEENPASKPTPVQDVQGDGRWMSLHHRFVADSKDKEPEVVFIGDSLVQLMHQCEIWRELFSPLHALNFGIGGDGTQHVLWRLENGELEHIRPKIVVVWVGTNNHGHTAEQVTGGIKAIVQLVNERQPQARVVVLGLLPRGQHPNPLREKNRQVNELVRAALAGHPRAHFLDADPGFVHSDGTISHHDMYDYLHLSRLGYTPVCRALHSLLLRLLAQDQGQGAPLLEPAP
M18AAP inhibitor: PfM18AAP enzyme inhibition | recombinant PfM18AAP, H-Glu-NHMec fluorogenic cleavage | inhibition, % at 7.35 µM | hit rate 1.2% among 290,000;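 active means inhibition above the campaign mean inhibition over all tested compounds plus 3 SD, cut at about 28% in these data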
PAFAH2 FP inh: PAFAH2 (human) inhibition. hit rate 0.99% among 340,000. inhibition, % at 3.39 µM. recombinant PAFAH2, FP-rhodamine activity probe, fluorescence polarization. AID 492956;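 active means inhibition above the mean over all tested compounds plus 3 SD, cut at about 30% in these data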;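 further: inhibitors block probe labeling of enzyme so polarization drops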
Pemphigus Ab inh: inhibitors of pemphigus antibody binding to human desmoglein-3 | P32926 | DSG3-coupled beads, scFv-anti-DSG3-GFP binding, flow cytometry; active compounds read low | binding (percent of control), % at 10 µM | hit rate 0.48% among 310,000;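 active means binding more than 3 SD below its plate's average and above zero; inconclusive means below that plate limit but binding exactly zero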;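 further: hits lower antibody fragment binding to DSG3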
PAFAH1B2 inh: inhibitors of human PAFAH1B2. P68402. recombinant PAFAH1B2, FP-rhodamine activity probe, fluorescence polarization. inhibition, % at 3.39 µM. hit rate 1.2% among 340,000. AID 492953;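 active means inhibition above the mean of all tested compounds plus 3 SD, cut at about 24% in these data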
Target sequence (P68402 whole entry, looked up): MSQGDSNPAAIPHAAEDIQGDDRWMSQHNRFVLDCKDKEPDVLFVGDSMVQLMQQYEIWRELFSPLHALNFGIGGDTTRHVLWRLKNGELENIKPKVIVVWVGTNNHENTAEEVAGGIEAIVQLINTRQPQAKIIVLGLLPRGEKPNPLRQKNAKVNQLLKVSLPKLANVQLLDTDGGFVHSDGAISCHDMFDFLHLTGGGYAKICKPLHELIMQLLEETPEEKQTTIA
Numbers stand for hits; . = inactive; ? = inconclusive; / = no result shown.

SMILES | pPAFAH inh | PAFAH1B3 inh | M18AAP inhibitor | PAFAH2 FP inh | Pemphigus Ab inh | PAFAH1B2 inh
O=[N+]([O-])c1ccccc1S(=O)(=O)NCCSc1ccccc1 | . | . | . | . | . | 29
Cc1c(Cc2ccccc2)sc(/N=C/c2c(O)ccc3ccccc23)c1C(N)=O | 32 | . | 42 | . | . | .
O=C(Nc1ncn[nH]1)c1c(Cl)ccc(Cl)c1Cl | . | . | . | . | . | .
CCOc1ccc(OCCC(=O)Nc2ccccc2C(=O)NC2CC2)cc1 | / | / | / | / | . | /
Cc1ccc(C(=O)NNc2cc(N3CCCC3)nc(N3CCCC3)n2)cc1 | 32 | / | . | / | / | /
CC(=O)C[C@H](O)CC(=O)[C@H]1OC(=O)CCCCCc2ccccc21 | . | . | / | . | . | .
O=C(c1cccc(Cl)c1)N1CCN(C(=O)c2ccccc2F)CC1 | . | . | . | . | . | .
COc1cc(/C=C2\CCc3c2nc2ccccc2c3C(=O)O)cc(OC)c1OC | 32 | . | . | . | . | .
CC(NS(=O)(=O)c1ccc(Br)cc1F)[C@H](O)c1ccccc1 (some centres undefined) | / | / | / | / | . | /
COc1ccccc1C/C(N)=N/OC(=O)COc1cccc(C)c1C | . | . | . | . | . | .
COc1ccc(/C=C2/SC(=S)N(CCC(=O)O)C2=O)cc1 | . | . | . | . | . | .
O=C1c2ccccc2C(=O)C1c1ccccn1 | . | . | . | . | . | .
O=C(CSc1nnc(CNC(=O)c2ccco2)o1)Nc1nc2ccccc2s1 | . | . | 29 | . | . | .
CS(=O)(=O)c1ccc(C(=O)N2CCN(S(=O)(=O)c3ccc(C4CCCCC4)cc3)CC2)cc1 | / | . | / | . | . | .
Cn1cnnc1SCc1ccccc1 | . | . | . | . | . | .
CCC(=O)c1cc2c(C)cc(=O)oc2c(C)c1O | . | . | . | . | 51 | .
Cc1c(C(=O)Nc2ccc(C(=O)Nc3ccccc3)cc2)cccc1[N+](=O)[O-] | . | . | . | . | . | .
O=C(O)COc1ccccc1/C=N/NC(=O)CSc1nnc(SCc2ccc(Cl)cc2)s1 | 27 | . | . | . | . | 43
COc1ccc(C2c3ccc(O)cc3Oc3ncn(Cc4ccccc4)c(=N)c32)cc1OC (centres undefined) | . | 32 | . | 46 | . | 32
O=C(NNS(=O)(=O)c1ccc(Cl)cc1)c1ccc(S(=O)(=O)N2CCCCC2)cc1 | . | . | . | . | . | .
COc1ccc(Cl)cc1/C=C/c1ccc2cccc(O)c2n1 | . | . | . | . | . | .
O=C(C[C@H]1C/C=C\CC[C@H](Cc2ccc(F)cc2)C(=O)OC[C@H]2CCCN2C1=O)N[C@H](CO)Cc1ccccc1 | . | . | / | . | . | .
CC(C)c1ccc(S(=O)(=O)/N=C2/C=C(Sc3ncn[nH]3)C(=O)c3ccccc32)cc1 | . | 49 | 31 | 51 | / | 46
CCCn1c(NC(=O)c2ccc(F)cc2)nc2ccccc21 | . | . | . | . | . | .
COc1ccc(Nc2oc(COc3ccc(Cl)cc3)nc2C#N)cc1 | . | . | . | . | . | .
SMILES | pPAFAH inh | PAFAH1B3 inh | M18AAP inhibitor | PAFAH2 FP inh | Pemphigus Ab inh | PAFAH1B2 inh
COc1cc(/C=C2/SC(=Nc3ccc(O)cc3)NC2=O)cc(OC)c1O | . | . | 33 | . | . | .
Cc1cc(OC(C)C(=O)NNC(=O)Nc2ccc(F)cc2F)cc(C)c1Cl (centres undefined) | . | . | . | . | . | .
COCc1cc(C)nc(OCC(=O)N/N=C/c2ccc(-c3cc([N+](=O)[O-])ccc3C)o2)c1C#N | . | . | . | . | . | .
O=c1sc(N2CCN(c3ccc(F)cc3)CC2)nc2ccsc12 | . | . | . | . | 79 | .
CC(C)(C)c1ccc(CNC(=O)C2CCCN2C(=O)Nc2ccccc2)cc1 (centres undefined) | . | . | . | . | . | 25
COc1ccc(N2CC(C(=O)Nc3ccc(S(=O)(=O)N4CCCC4)cc3)CC2=O)cc1 (centres undefined) | . | . | . | . | 30.5 | .
Cc1ccc(S(=O)(=O)N2CCN(CC(=O)N/N=C/c3ccc(C)o3)CC2)cc1 | . | . | . | . | / | .
COc1cccc2c1C(=O)c1c(O)c3c(c(O)c1C2=O)CC(O)(C(C)=O)CC3OC1CC(N(C)C)C(O)C(C)O1 (centres undefined) | / | 46 | / | 62 | . | 59
CCOc1ccccc1-c1nc(-c2ccncc2)no1 | . | . | . | . | . | .
Cc1ccccc1C(=O)c1cccn1CC(=O)NCc1ccc(Cl)cc1 | . | . | . | . | . | 30.6
O=C(NNC(=O)C1CCN(S(=O)(=O)c2ccc(Cl)cc2)CC1)c1ccc(Cl)cc1 | . | . | . | . | . | .
N#Cc1c(NC(=O)CSc2ncnc3sccc23)oc(-c2ccco2)c1-c1ccco1 | 33 | . | . | . | . | .
CCC(C)[C@H](NC(=O)[C@@H]1CSC2c3ccccc3C(=O)N21)C(=O)NCc1ccncc1 (some centres undefined) | . | . | . | . | . | .
COc1ccc(CSc2nc(C)cc(C)c2S(C)(=O)=O)cc1 | . | . | 29 | . | . | .
O=C(O)c1ccc(-n2cccc2/C=C2/SC(=O)N(CC(=O)N3CCCC3)C2=O)cc1 | 34 | . | . | 38 | . | .
CCOc1ccc(N(CC)S(=O)(=O)c2ccc3c(c2)n(C)c(=O)c(=O)n3C)cc1 | . | . | . | . | -11 | .
Oc1cccc(C(=S)N2CCN(Cc3ccccc3)CC2)c1 | . | . | 29 | . | . | .
Fc1ccc(/C=C/c2nnc(-c3cccs3)o2)cc1 | . | . | . | . | . | .
COc1ccccc1N1CCN(/N=C/c2ccc(O)c(O)c2)CC1 | . | / | 63 | / | / | /
CC(C)c1ccc(C2c3[nH]c4ccccc4c3C[C@H]3C(=O)N(c4ccccc4C(=O)N4CCC(C(=O)O)CC4)C(=O)N23)cc1 (some centres undefined) | . | . | . | . | / | .
CC(C)(C)c1ccc(C(=O)NC(=S)Nn2cnnc2)cc1 | . | . | 55 | . | . | .
O=C(COC(=O)c1ccc[n+]([O-])c1)Nc1ccc([N+](=O)[O-])cc1C(F)(F)F | . | . | / | . | / | .
COc1ccc(-c2noc(CCC(=O)Nc3cccc(C(=O)NC4CC4)c3)n2)cc1OC | / | / | / | / | . | /
O=Cc1cc(N=Nc2ccccc2Cl)ccc1O | 28 | . | . | . | . | .
O=C(O)c1ccccc1-c1nc(-c2ccccc2)c(-c2ccccc2)[nH]1 | . | . | . | . | . | .
CCn1cc(/C=C(\NC(=O)c2cc(OC)c(OC)c(OC)c2)C(=O)N2CCOCC2)c2ccccc21 | / | / | / | / | . | /
CC(=O)Nc1ccc(Nc2nc(-c3ccccc3)nc3ccccc23)cc1 | 28 | . | . | . | . | .
Cc1ccc2nc(SCc3ccccc3)c(C=O)c(=O)n2c1 | . | . | . | . | 53 | .
COC(=O)c1c(NC(=O)C2C3CCC(O3)C2C(=O)O)sc2c1CCCCCC2 (centres undefined) | . | . | . | . | . | 50
COc1ccc(C(=O)Oc2ccc3c(c2)OCO3)cc1OC | . | . | . | . | 21 | .
